# JMJD2A Tudor inh: JMJD2A Tudor domain (human) inhibition | AID 504339 | 4.4% of 390,000 active | AlphaScreen JMJD2A-Tudor / H3K4me3 peptide binding | Potency, µM (highest dose often 114 µM), most hits filed as inhibitors; also: nearly all actives have a fitted effect of over 50% in size
# BAZ2B inh: BAZ2B (human) inhibition; Q9UIF8; Potency, µM (top dose mostly 114 µM), most hits filed as inhibitors; AlphaScreen BAZ2B-H3K14Ac peptide displacement; AID 504333; 4.4% of 360,000 active; also: nearly all actives have a fitted effect of over 60% in size
#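 Protein-peptide AlphaScreen: BAZ2B 50 nM, b-H3K14Ac 50 nM, 1x PBS pH 7.4 + 0.01% Tween-20. Preincubation 30 min RT; cpd 30 min RT (top 110 uM); beads 20 min RT, light-protected.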
# Six1-Eya2 blk: Six1/Eya2 interaction inhibition; Q15475+O00167; AlphaScreen GST-Six1/His-Eya2 binding, biochemical; hits give low values; activity change, % (test concentration not listed); 0.56% of 360,000 active; AID 651725; in the data active = activity change below about -65%; inconclusive = mostly about -30% to -63%
#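 Six1/Eya2 binding was read as AlphaScreen signal after compounds were pinned into GST-Six1 plus His-tagged Eya2 (5X stock 250/500 nM) in pH 8.0 Tris/NaCl/TCEP buffer, beads added, then incubated 1 h, 37 C, dark.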
# CtBP-E1A blk: inhibitors of CtBP/E1A interaction | AlphaScreen GST-E1A/His-CtBP binding, 1536-well; hits give low values | activity change, % (no concentration beside the values) | 0.49% of 340,000 active | AID 651724; in the data active = activity change below about -65%; inconclusive = mostly about -30% to -63%
#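 Steps: dispense buffer (Tris pH 8.0, NaCl 300 mM, TCEP 1 mM, BSA, Tween 20); add 5X protein mix (GST-E1A, His-CtBP, 125 nM each); pin 23 nL compound; 2 h at 37 °C, dark; add 5X beads (50 ug/mL); 1 h; read.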
# G9a inh: inhibitors of human histone lysine methyltransferase G9a | Potency, µM (doses to about 102 µM), actives largely listed as inhibitors | 8.8% of 350,000 active | AID 504332 | G9a H3K9 monomethylation, AlphaScreen, 2 h | Q96KQ7; also: nearly all actives have a fitted effect of over 75% in size
# Target sequence (Q96KQ7 913-1193 limits assumed): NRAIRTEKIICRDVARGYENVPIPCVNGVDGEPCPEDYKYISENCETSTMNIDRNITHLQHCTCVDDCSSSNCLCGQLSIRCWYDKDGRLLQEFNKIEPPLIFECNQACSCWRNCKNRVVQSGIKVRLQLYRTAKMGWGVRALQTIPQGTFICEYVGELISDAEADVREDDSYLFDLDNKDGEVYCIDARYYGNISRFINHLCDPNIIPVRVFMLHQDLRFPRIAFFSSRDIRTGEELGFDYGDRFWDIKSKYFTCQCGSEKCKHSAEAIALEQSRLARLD
#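 Chemiluminescent proximity detection of H3K9 monomethylation, read after 10 min bead incubation in the dark. Reaction: 20 nM G9a, 500 nM biotin-H3K9 peptide, 20 uM SAM cofactor, 2 h, room temperature, following 15 min enzyme-compound preincubation.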
# HP1b chromo inh: blocks HP1-beta chromodomain binding to methylated histone tails; P83916; AlphaScreen HP1-beta / biotin-H3K9me3 peptide binding; Potency, µM (series often up to 114 µM), most hits filed as inhibitors; 0.56% of 390,000 active; also: nearly all actives have a fitted effect of over 70% in size
# Target sequence (P83916 whole entry, looked up): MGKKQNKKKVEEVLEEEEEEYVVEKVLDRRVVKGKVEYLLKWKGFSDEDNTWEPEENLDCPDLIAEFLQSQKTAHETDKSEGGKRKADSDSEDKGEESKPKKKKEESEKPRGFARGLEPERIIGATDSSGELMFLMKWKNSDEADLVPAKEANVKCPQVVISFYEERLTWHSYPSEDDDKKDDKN
#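 Compound inhibition of the preformed complex between 50 nM HP1-beta and 50 nM biotinylated H3K9me3 peptide was read by AlphaScreen. Buffer was PBS pH 7.4 with 0.01% Tween-20. Incubations ran 30 min at room temperature, with 10 ug/mL donor/acceptor beads.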
# Hits are given with their value; n = inactive; u = inconclusive; x = no result shown; [ ] = dose if it differs, or a comment. Shown are actives, neighbours in structure and some others; about 10% of the full set was active somewhere. Unless noted, calls follow the shape of the dose curve; as a rule, active = well fitted inhibition curve with a large enough effect; inconclusive = small, poorly fitted or top-dose-only effect; inactive = no such curve, though single readings can be large or run the other way.
SMILES,JMJD2A Tudor inh,BAZ2B inh,Six1-Eya2 blk,CtBP-E1A blk,G9a inh,HP1b chromo inh
C(=NN1CCCCCC1)c1ccc2c(c1)OCO2,50.1µM,x,n,n,x,u
CCOc1ccc(OCCCCNC(C)(C)C)cc1,35µM,50µM,n,x,22µM,n
COc1ccc(C(=O)NCc2nnc(SCC(=O)Nc3ccc(C)cc3)n2-c2ccccc2)cc1,n,n,x,x,n,n
COc1ccc(O)c(/C=N/NC(=O)c2ccc(N3CCCC3=O)cc2)c1,n,n,u,-71,n,n
C/C(=N\NC(=O)c1ccccn1)C12CC3CC(CC(C3)C1)C2,u,50.1µM,n,n,u,n
CCc1ccc(-c2cn(C3CCCCC3)c(=S)[nH]2)cc1,28.2µM,17.8µM,n,n,u,u
CCN(CC)CCSc1nnc2c3ccccc3n(Cc3ccccc3)c2n1,n,n,n,u,n[12.7 µM],n
CCOc1ccccc1CNc1nc2nc(C)cc(C)n2n1,n,n,x,x,n,n
CCN1CCN(c2cc(C)c3cc(NC(=O)c4cccc(Cl)c4)ccc3n2)CC1,u,n,x,x,n,n
O=S(=O)(O)c1cc(O)c2ccc(Nc3ccccc3)cc2c1,2.8µM,x,u,n,x,u
COc1ccc(CNC(=O)C[C@@H]2CC[C@@H](NS(=O)(=O)c3cccc(OC)c3)[C@@H](CO)O2)cc1,x,x,n,n,x,x
Cc1cc(OCC(=O)NNC(=S)NC(=O)c2cccs2)ccc1Cl,n,n,n,n,32µM,n
CCC(=O)N1c2ccc(C)cc2C2=NNC(=S)NC21O (stereo not drawn),n,n,n,n,n,n
COc1cccc(-n2c(SCC(=O)NCCC3=CCCCC3)nc3n[nH]c(C)c3c2=N)c1,n,n,-79,-70,n,n
COC(=O)/C=C/c1ccc(C(=O)NCC(=O)N[C@@H](CCC(=O)OC)C(=O)N[C@@H](CC(C)C)C(N)=O)cc1,x,x,x,x,n,x
CCCOC(=O)c1ccc(O)c(OC)c1,n,n,n,n,x,n
NC(=O)N/N=C/c1ccccc1OCC(=O)NCc1ccccc1,n,n,n,n,n,n
CCOC(=O)C1CCCN(CCCc2ccccc2)C1 (stereo not drawn),n,n,n,n,n,n
CC(C)Oc1ccc(C(=O)N/N=C/c2ccc(-c3ccc(S(=O)(=O)Nc4ncccn4)cc3)o2)cc1,u,u,n,n,50µM,n
CC1CCc2ccccc2N1C(=O)c1cccs1 (stereo not drawn),56µM,n,n,n,n,u
C/C(CCN1CCCCc2nc(C)c(C)cc21)=N\O[C@@H](C)CN1CCCCc2nc(C)c(C)cc21,x,n,x,x,u,x
CCN1C[C@@H]2[C@@H]3C(=O)N(C)C(=O)[C@@H]3[C@](Cc3ccccc3)(C1=O)N2C(=O)c1ccc(Br)cc1,n,x,n,n,x,n
CCOc1ccc(C2C(=O)N(C3CCCCC3)CC(=O)N2C2CCCC2)cc1OC (stereo not drawn),n,n,x,x,n,n
COc1ccc(-c2nc(CS(=O)(=O)CC(=O)Nc3cccc(C(C)=O)c3)c(C)o2)cc1,n,n,n,n,20µM,n
O=C1N/C(=C/c2cccn2-c2ccccc2)C(=O)N1Cc1ccc(F)cc1,n,n,n,n,13µM,n
SMILES,JMJD2A Tudor inh,BAZ2B inh,Six1-Eya2 blk,CtBP-E1A blk,G9a inh,HP1b chromo inh
COc1cccc(C2c3c(ncn(-c4cccc(F)c4)c3=N)Oc3ccc4ccccc4c32)c1 (stereo not drawn),50µM,x,x,x,x,x
COc1ccc(/C(O)=C2\C(=O)C(=O)N(CCN(C)C)C2c2cccc(OC)c2OC)cc1 (stereo not drawn),n,n,n,n,11µM,n
NC(=S)NNc1ccc(Cl)c(Cl)c1,u,u,n,x,13µM,n
CCOc1ccccc1CNC(=O)CCc1c(C)nn(-c2ccc(N3CCCC3)nn2)c1C,n,u,x,x,n,n
Cc1cccc(C(=O)NC(=S)NNC(=O)c2ccc(Cl)cc2)c1,n,n,n,n,40µM,n
COc1ccccc1/C=C/C=N/N1CCN(Cc2ccccc2)CC1,n,31.6µM,n,n,11.2µM,n
COc1ccc(S(=O)(=O)NCc2ccncc2)cc1NC(=O)c1ccccc1,n,n,n,n,n[0.501 µM],n
CCOc1ccc2nc(N(CCN(C)C)C(=O)c3cc4ccccc4cc3OC)sc2c1,40µM,u,u,x,50µM,u
Cc1cc(NC(=O)c2cc(-c3ccccn3)nc3ccc(Br)cc23)no1,n,70.8µM,n,n,x,n
COCc1cc(C)nc2sc3c(c12)NC(c1ccc(O)cc1)N(c1ccc(C)cc1)C3=O (stereo not drawn),n,n,x,x,n,n
Cc1cccc(NC(=O)CCNC(=O)c2ccco2)c1,n,n,n,n,n,n
CCOc1ccc(NC(=O)C2CCN(C(=O)N3CC(C)Oc4ccc(Cl)cc43)CC2)cc1 (stereo not drawn),u,79µM,x,x,u,n
S=c1[nH]nc(COc2ccccc2)n1/N=C/c1ccc(Cl)cc1Cl,n,n,n,n,u,n
COc1ccc(C(=O)CCC(=O)Nc2cccnc2)cc1,n,n,n,n,n,n
Cc1cccc(C)c1NC(=S)N1CC(C)OC(C)C1 (stereo not drawn),n,n,n,n,n,n
CCOc1ccc(CNC(=O)c2cnc3sc(N4CCC(C)CC4)nn3c2=O)cc1OC,n,n,x,x,n,n
O=C(NCCCN1CCOCC1)c1ccc2c(c1)N(Cc1ccc(F)cc1)CCS2,u,u,n,n,45µM,n
CCCCC1CCC(C(=O)Nc2ccc(S(=O)(=O)Nc3nccs3)cc2)CC1 (stereo not drawn),n,n,n,n,45µM,n
CCOC(=O)C1=C(O)c2ccccc2C(=O)/C1=C\c1ccc(CC)cc1,22µM,20µM,n,n,5.6µM,n
CCOC(=O)c1c(C)oc2c1c(C=NCCC(=O)O)c(O)c1ccccc12,n,u,n,n,50.1µM,n
CC(C)(C)OC(=O)N1CCC(c2c(C(=O)N3CCN(c4ccccn4)CC3)cnn2-c2ccc(F)cc2F)CC1,n,n,x,x,n,n
CC(=O)c1ccc(N2CCN(CC(=O)Nc3cc(C)on3)CC2)cc1,n,n,n,n,n,n
COc1ccc(OCC(=O)Nc2cc(-c3nn4c(C)nnc4s3)ccc2C)cc1,n,n,n,n,n,n
C[C@H](CO)N1C[C@H](C)[C@@H](CN(C)S(=O)(=O)c2ccc(F)cc2)Oc2ccc(NS(=O)(=O)c3ccccc3)cc2C1=O,n,x,n,n,x,n
S=C(N/N=C/c1cccc2ccccc12)Nc1cccc(Cl)c1,n,79.4µM,n,n,n,n
